Laboratory results reported in PubChem BioAssay (Tox21).
Records with an inconclusive call do not appear. Active and inactive are the calls of the source. Unless noted, calls follow the shape of the dose curve; as a rule, active = well fitted curve in the direction sought with a large enough effect in the repeat runs; inconclusive = weak or mixed curves; inactive = no such curve, though single readings can be large; an effect the other way counts as inactive or inconclusive.

Columns and labels:
[1] = qHTS assay to identify small molecule agonists of the vitamin D receptor (VDR) signaling pathway - cell viability counter screen (AID 743224); also: series mostly up to about 63 µM; % is scaled to controls: 0 for no effect and ±100 for the full control effect; nearly all actives have a fitted effect of over 50% in size
Method in brief: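 Viability is measured in the same wells as the VDR-bla reporter assay: after 16 h compound treatment and 2 h substrate loading, CellTiter-Glo is added and luminescence read 30 min later.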

[2] = qHTS assay to identify small molecule antagonists of the vitamin D receptor (VDR) signaling pathway - cell viability counter screen (AID 743225); also: % is scaled to controls: 0 for no effect and ±100 for the full control effect; nearly all actives have a fitted effect of over 50% in size
Method in brief: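 Compounds were pinned onto VDR-bla HEK 293T cells together with 1-alpha,25-dihydroxyvitamin D3 at 3 nM final. After 16 h at 37C and 5% CO2 plus the reporter readout, cell viability was measured by CellTiter-Glo luminescence (30 min, room temperature).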

[3] = qHTS assay to identify small molecule agonists of the NFkB signaling pathway (AID 1159509; active = well fitted curve in the direction sought with a large enough effect in the signal ratio in the repeat runs, not every such curve was filed as active; the % refers to the signal ratio; also: series mostly up to about 61 µM; % is scaled to controls: 0 for no effect and ±100 for the full control effect)
Method in brief: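 After overnight attachment, reporter cells received test compounds, DMSO or positive controls and were incubated 5 hr at 37 C. FRET substrate was then added for 1.5 hr at room temperature before dual-emission fluorescence reading.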

[4] = qHTS assay to identify small molecule agonists of the NFkB signaling pathway - cell viability counter screen (AID 1159515; calls by dose curve; also: series mostly up to about 61 µM; % is scaled to controls: 0 for no effect and ±100 for the full control effect; nearly all actives have a fitted effect of over 55% in size)
Method in brief: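 Multiplexed viability readout: after the 5 hr compound exposure and 1.5 hr FRET substrate step, CellTiter-Glo reagent went into the same NFkB-bla ME-180 wells; ATP luminescence was measured after 30 min at room temperature.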

[5] = qHTS assay to identify small molecule agonists of the endoplasmic reticulum stress response signaling pathway (AID 1159516; active = well fitted activation curve with a large enough effect in the signal ratio in the repeat runs, not every such curve was filed as active; the % refers to the signal ratio; also: % is scaled to controls: 0 for no effect and ±100 for the full control effect)
Method in brief: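 Tox21 10K library screened in quantitative HTS format on ESRE-bla HeLa cells, a beta-lactamase reporter under ER stress response element control; 5 hr treatment, FRET read.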

[6] = qHTS assay to identify small molecule agonists of the endoplasmic reticulum stress response signaling pathway - cell viability counter screen (AID 1159517; calls by dose curve; also: series mostly up to about 61 µM; % is scaled to controls: 0 for no effect and ±100 for the full control effect; nearly all actives have a fitted effect of over 50% in size)
Method in brief: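 Cells, HeLa ESRE-bla; density, 1,500/well; dosing, 5 hr at 37 C, 5% CO2; readout, CellTiter-Glo luminescence after 30 min RT.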

[7] = qHTS assay to identify small molecule antagonists of the retinoid-related orphan receptor gamma (ROR-gamma) signaling pathway - cell viability counter screen (AID 1159520); also: % is scaled to controls: 0 for no effect and ±100 for the full control effect; nearly all actives have a fitted effect of over 50% in size
Method in brief: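 Cytotoxicity was read from cellular ATP (CellTiter-Glo luminescence) after 16 hr at 37 C with 1 uM doxycycline induction. The inducer was added 2 hr after compound transfer to Tet-on ROR gamma CHO cells.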

[8] = molecular target: Nuclear receptor ROR-gamma (Homo sapiens) (UniProt P51449); experiment: qHTS assay to identify small molecule antagonists of the retinoid-related orphan receptor gamma (ROR-gamma) signaling pathway (AID 1159521)
Method in brief: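 Test compounds were applied to Tet-on RORγ CHO cells 2 h ahead of doxycycline hyclate (1 uM final). Luciferase reporter activity was quantified by luminescence after 16 h at 37 C and 5% CO2.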

[9] = qHTS assay to identify small molecule agonists of the AP-1 signaling pathway - cell viability counter screen (AID 1159525; calls by dose curve; also: nearly all actives have a fitted effect of over 55% in size)
Method in brief: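 Luminescent ATP readout (Cell Titer Glo, 30 min RT), normalised to DMSO and tetra n-octyl ammonium bromide controls. Cells were ME-180 AP-1-bla in 0.5% dialyzed FBS Opti-MEM, with a 5 h, 37 °C compound exposure.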

[10] = qHTS assay to identify small molecule agonists of the AP-1 signaling pathway (AID 1159526; calls by dose curve; also: % is scaled to controls: 0 for no effect and ±100 for the full control effect)
[11] = molecular target: Retinoic acid receptor RXR-alpha (Homo sapiens) (UniProt P19793); experiment: qHTS assay to identify small molecule agonists of the RXR signaling pathway (AID 1159527; calls by dose curve; also: % is scaled to controls: 0 for no effect and ±100 for the full control effect; nearly all actives have a fitted effect of over 35% in size)
Retinoic acid receptor RXR-alpha (Homo sapiens), sequence (P19793 whole entry, looked up): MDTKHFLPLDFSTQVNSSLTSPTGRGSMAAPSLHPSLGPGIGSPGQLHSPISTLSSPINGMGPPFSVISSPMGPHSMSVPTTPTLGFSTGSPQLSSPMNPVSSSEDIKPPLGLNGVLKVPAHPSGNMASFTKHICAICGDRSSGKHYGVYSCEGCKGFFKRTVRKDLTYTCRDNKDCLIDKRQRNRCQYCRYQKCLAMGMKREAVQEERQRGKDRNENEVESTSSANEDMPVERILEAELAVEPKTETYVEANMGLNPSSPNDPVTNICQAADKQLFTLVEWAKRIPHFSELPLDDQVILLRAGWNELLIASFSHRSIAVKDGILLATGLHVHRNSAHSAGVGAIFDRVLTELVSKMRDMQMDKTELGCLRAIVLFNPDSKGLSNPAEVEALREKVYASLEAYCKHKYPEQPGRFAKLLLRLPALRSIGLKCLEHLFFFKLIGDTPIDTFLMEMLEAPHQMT
Method in brief: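 Using 9-cis retinoic acid as the reference agonist, chemicals were tested in HEK 293T cells […] for 16 hr; substrate loading lasted 2 hr at room temperature.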

[12] = qHTS assay to identify small molecule agonists of the RXR signaling pathway - cell viability counter screen (AID 1159529)
Method in brief: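 Compounds dissolved in DMSO were pinned onto HEK 293T cells carrying a beta-lactamase reporter under RXR-alpha control and incubated 16 hr. Cytotoxicity was then quantified by CellTiter-Glo luminescence.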

[13] = qHTS assay to identify small molecule antagonists of the retinoid acid receptor (RAR) signaling pathway - cell viability counter screen (AID 1159551); also: % is scaled to controls: 0 for no effect and ±100 for the full control effect; nearly all actives have a fitted effect of over 35% in size
Method in brief: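 Cytotoxicity counter screen in C3RL4 cells: 6 h compound exposure with 1 uM retinol (final), viability from cellular ATP by luminescence.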

[14] = qHTS assay to identify small molecule antagonists of the retinoic acid receptor (RAR) signaling pathway (AID 1159552)
Method in brief: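 Test chemicals and DMSO controls were pin-transferred onto C3RL4 cells a day after seeding; retinol (1 uM final) followed at once. Luminescent reporter output was quantified after 6 hr of co-incubation and 30 min with detection reagent.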

[15] = qHTS assay to identify small molecule agonists of the retinoic acid receptor (RAR) signaling pathway (AID 1159553); also: % is scaled to controls: 0 for no effect and ±100 for the full control effect
Method in brief: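 Agonist activity was scored in C3RL4 cells bearing a retinoic acid response element luciferase construct. Cells were treated with compounds for 6 hr at 37 C, and luciferase signal was measured as luminescence.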

[16] = qHTS assay to identify small molecule antagonists of the estrogen related receptor (ERR) signaling pathway from Tox21 library - cell viability counter screen (AID 1224834); also: % is scaled to controls: 0 for no effect and ±100 for the full control effect; nearly all actives have a fitted effect of over 30% in size
Method in brief: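 Cytotoxicity of test substances is gauged in the same ERR cells used for the antagonist screen, after 17.5 h of compound treatment at 37 C, by CellTiter-Fluor fluorescence measured after 30 min.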

[17] = molecular target: Luciferin 4-monooxygenase (Photinus pyralis) (UniProt P08659); experiment: qHTS assay to identify small molecule inhibitors of firefly luciferase (AID 1224835); also: series mostly up to about 120 µM; % is scaled to controls: 0 for no effect and ±100 for the full control effect; nearly all actives have a fitted effect of over 25% in size
Luciferin 4-monooxygenase (Photinus pyralis), sequence (P08659 whole entry, looked up): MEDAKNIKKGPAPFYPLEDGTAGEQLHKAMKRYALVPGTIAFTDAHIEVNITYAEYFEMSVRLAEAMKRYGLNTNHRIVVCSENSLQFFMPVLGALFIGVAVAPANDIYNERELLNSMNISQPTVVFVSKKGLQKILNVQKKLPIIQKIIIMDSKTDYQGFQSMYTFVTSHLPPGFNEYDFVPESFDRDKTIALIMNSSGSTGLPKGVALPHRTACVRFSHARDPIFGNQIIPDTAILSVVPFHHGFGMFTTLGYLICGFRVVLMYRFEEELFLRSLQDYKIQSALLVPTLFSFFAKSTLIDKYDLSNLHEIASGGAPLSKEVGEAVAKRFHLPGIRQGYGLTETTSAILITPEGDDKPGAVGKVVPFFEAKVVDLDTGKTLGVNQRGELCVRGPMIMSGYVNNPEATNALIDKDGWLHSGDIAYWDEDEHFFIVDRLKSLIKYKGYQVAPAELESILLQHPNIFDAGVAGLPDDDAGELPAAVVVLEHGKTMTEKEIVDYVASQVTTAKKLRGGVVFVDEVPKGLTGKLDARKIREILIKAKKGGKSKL
Method in brief: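 Inhibition of purified Photinus luciferase is measured by luminescence. Substrate levels (D-luciferin, ATP) sit at their KM values. Each compound is tested in a concentration series.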

[18] = qHTS assay to identify small molecule agonists of the constitutive androstane receptor (CAR) signaling pathway - cell viability counter screen (AID 1224836); also: series mostly up to about 92 µM; % is scaled to controls: 0 for no effect and ±100 for the full control effect; nearly all actives have a fitted effect of over 45% in size
Method in brief: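 23 h treatment, 37 C, 5% CO2. Cell line: HepG2 stably expressing hCAR with a CYP2B6-2.2kb construct. Co-treatment: PK11195, 0.75 uM final. Read-out: CellTiter-Fluor fluorescence intensity.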

[19] = qHTS assay to identify small molecule antagonists of the constitutive androstane receptor (CAR) signaling pathway - cell viability counter screen (AID 1224837); also: series mostly up to about 92 µM; % is scaled to controls: 0 for no effect and ±100 for the full control effect; nearly all actives have a fitted effect of over 45% in size
Method in brief: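 Multiplexed cytotoxicity read-out for the CAR antagonist screen: double-stable HepG2-CYP2B6-hCAR cells co-treated with 50 nM CITCO (final) and compound over 15 concentrations, incubated 23 hr, then assessed by CellTiter-Fluor fluorescence.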

[20] = molecular target: Nuclear receptor subfamily 1 group I member 3 (Homo sapiens) (UniProt Q14994); experiment: qHTS assay to identify small molecule antagonists of the constitutive androstane receptor (CAR) signaling pathway (AID 1224838); also: % is scaled to controls: 0 for no effect and ±100 for the full control effect; nearly all actives have a fitted effect of over 40% in size
Nuclear receptor subfamily 1 group I member 3 (Homo sapiens), sequence (Q14994 whole entry, looked up): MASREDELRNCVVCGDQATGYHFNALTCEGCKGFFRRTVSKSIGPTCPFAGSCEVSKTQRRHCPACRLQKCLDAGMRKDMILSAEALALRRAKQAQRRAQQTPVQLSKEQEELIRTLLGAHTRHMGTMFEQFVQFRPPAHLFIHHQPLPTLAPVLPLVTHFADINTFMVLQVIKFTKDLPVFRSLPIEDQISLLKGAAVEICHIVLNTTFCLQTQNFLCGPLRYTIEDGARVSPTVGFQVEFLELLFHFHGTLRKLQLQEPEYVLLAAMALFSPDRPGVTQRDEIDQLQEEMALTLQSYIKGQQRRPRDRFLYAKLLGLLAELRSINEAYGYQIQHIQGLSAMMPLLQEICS
Method in brief: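 Compounds were titrated across 15 concentrations onto HepG2 cells double-stably expressing hCAR and a CYP2B6-2.2kb reporter, together with 50 nM CITCO (final). After 24 h at 37 C, luciferase activity was measured by luminescence.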

CC1(C)O[C@H]2CC(=O)OC[C@]23[C@H]2CC[C@@]4(C)[C@H](c5ccoc5)OC(=O)[C@H]5O[C@]54[C@]2(C)C(=O)C[C@@H]13
inactive: outcome [1] | outcome [2] | outcome [3] | outcome [4] | outcome [5] | outcome [6] | outcome [7] | outcome [8] | outcome [9] | outcome [10] | Potency [11] | outcome [12] | outcome [13] | outcome [14] | Potency [15] | outcome [16] | Potency [17] | outcome [18] | outcome [19] | Potency [20]

CC12CCC(C1)C(C)(C)C2O (stereo not given)
inactive: outcome [2] | outcome [3] | outcome [4] | outcome [5] | outcome [6] | outcome [7] | outcome [8] | outcome [9] | outcome [10] | Potency [11] | outcome [12] | outcome [13] | outcome [14] | Potency [15] | outcome [16] | Potency [17] | outcome [18] | outcome [19] | Potency [20]

CCNC(=O)NCc1cccc(Cl)c1
inactive: outcome [1] | outcome [2] | outcome [3] | outcome [4] | outcome [5] | outcome [6] | outcome [7] | outcome [8] | outcome [9] | outcome [10] | Potency [11] | outcome [12] | outcome [13] | outcome [14] | Potency [15] | Potency [17] | outcome [18] | outcome [19] | Potency [20]

C/C(CC(C)C)=N\O
inactive: outcome [1] | outcome [2] | outcome [3] | outcome [4] | outcome [5] | outcome [6] | outcome [7] | outcome [8] | outcome [9] | outcome [10] | Potency [11] | outcome [12] | outcome [13] | outcome [14] | Potency [15] | outcome [16] | Potency [17] | outcome [18] | outcome [19] | Potency [20]

[O]=[Mo](=[O])=[O]
inactive: outcome [1] | outcome [2] | outcome [3] | outcome [4] | outcome [5] | outcome [6] | activity, negative = cytotoxicity [7] 11.6% [at 19 µM] | activity change, negative = inhibition [8] 4.36% [at 19 µM] | viability change, negative = cytotoxic [9] -2.83% [at 15.8 µM] | activation [10] -20.6% [at 15.8 µM] | activation [11] 0.58% [at 15.8 µM] | activity change, negative = cytotoxicity [12] -1.21% [at 15.8 µM] | activity change, negative = cytotoxicity [13] 3.04% [at 19 µM] | activity, negative = inhibition [14] 8.42% [at 19 µM] | Potency [15] | viability change, negative = cytotoxic [16] 3.34% [at 19 µM] | activity change, negative = inhibition [17] 0.269% [at 23.6 µM] | viability change, negative = cytotoxic [18] -3.23% [at 19 µM] | activity change, negative = cytotoxicity [19] -0.0508% [at 19 µM] | activity, negative = inhibition [20] -9.59% [at 19 µM]

CC(=O)O[Si](C)(OC(C)=O)OC(C)=O
inactive: outcome [1] | outcome [2] | outcome [3] | outcome [4] | outcome [5] | outcome [6] | outcome [7] | outcome [8] | outcome [9] | outcome [10] | Potency [11] | outcome [12] | outcome [13] | outcome [14] | Potency [15] | Potency [17] | outcome [18] | outcome [19] | Potency [20]

OC[C@H]1O[C@@H](O[C@@H]2[C@@H](CO)O[C@](O)(CO)[C@H]2O)[C@H](O)[C@@H](O)[C@H]1O
inactive: outcome [1] | outcome [3] | outcome [4] | outcome [5] | outcome [6] | outcome [7] | outcome [8] | outcome [10] | Potency [11] | outcome [12] | outcome [13] | outcome [14] | Potency [15] | outcome [16] | Potency [17] | outcome [18] | outcome [19] | Potency [20]
